According to the supplement of paper PMC8728848:
Shown is part of a subset that was picked to be rich in the strongest signals.

Key:
Experiment in all cases: glycan array binding signal (z-score within array); higher = stronger binding
Conditions in all cases: glycan notation: IUPAC condensed, linker removed
[1] = molecular target: Fuc(a1-2)Gal(b1-3)GlcNAc(b1-3)Gal(b1-4)Glc
How it was run: (§1)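 Glycan array data came from 3228 arrays in the Consortium for Functional Glycomics database, and only arrays with an available protein sequence were kept. Glycan names were put into IUPAC-condensed notation, and columns mapping to the same glycan were averaged. The binding signal is a within-array Z-score, averaged across arrays of one protein sequence run at different concentrations or buffers and across linkers. A negative Z-score can be read as non-binding.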

[2] = molecular target: Fuc(a1-2)Gal(b1-3)GlcNAc(b1-3)GalNAc
How it was run: as §1

[3] = molecular target: Fuc(a1-2)Gal(b1-3)[Fuc(a1-4)]GlcNAc(b1-2)Man(a1-3)[Fuc(a1-2)Gal(b1-3)[Fuc(a1-4)]GlcNAc(b1-2)Man(a1-6)]Man(b1-4)GlcNAc(b1-4)[Fuc(a1-6)]GlcNAc(b1-4)[Fuc(a1-6)]GlcNAc
How it was run: as §1

[4] = molecular target: Fuc(a1-2)Gal(b1-3)[Fuc(a1-4)]GlcNAc(b1-3)[Gal(b1-4)GlcNAc(b1-6)]Gal(b1-4)Glc
How it was run: as §1

[5] = molecular target: Fuc(a1-2)Gal3S(b1-4)GlcNAc
How it was run: as §1

[6] = molecular target: Fuc(a1-2)Gal6S(b1-3)GlcNAc6S
How it was run: as §1

[7] = molecular target: Fuc(a1-2)[GalNAc(a1-3)]Gal
How it was run: as §1

[8] = molecular target: Fuc(a1-2)[GalNAc(a1-3)]Gal(b1-4)GlcNAc
How it was run: as §1

[9] = molecular target: Fuc(a1-2)[GalNAc(a1-3)]Gal(b1-4)GlcNAc(b1-3)Gal(b1-4)GlcNAc
How it was run: as §1

[10] = molecular target: Fuc(a1-2)[GalNAc(a1-4)]Gal(b1-4)GlcNAc
How it was run: as §1

[11] = molecular target: Fuc(a1-2)[GalNAc(b1-3)]Gal
How it was run: as §1

[12] = molecular target: Fuc(a1-3)[Gal(b1-4)]GlcNAc(b1-2)Man
How it was run: as §1

[13] = molecular target: Fuc(a1-3)[Gal(b1-4)]GlcNAc(b1-3)Gal(b1-4)[Fuc(a1-3)]GlcNAc
How it was run: as §1

[14] = molecular target: Fuc(a1-3)[Gal(b1-4)]GlcNAc(b1-3)GalNAc
How it was run: as §1

[15] = molecular target: Fuc(a1-3)[Gal(b1-4)]GlcNAc6S
How it was run: as §1

Gal(a1-3)GalNAc = molecular target: Gal(a1-3)GalNAc
How it was run: as §1

Gal(a1-4)GlcNAc = molecular target: Gal(a1-4)GlcNAc
How it was run: as §1

Gal(b1-3)Gal = molecular target: Gal(b1-3)Gal
How it was run: as §1

[16] = molecular target: Gal(b1-3)GalNAc(b1-3)Gal(a1-4)Gal(b1-4)Glc
How it was run: as §1

[17] = molecular target: Gal(b1-3)GlcNAc(b1-3)Gal(b1-4)GlcNAc(b1-2)[Gal(b1-3)GlcNAc(b1-3)Gal(b1-4)GlcNAc(b1-6)]Man(a1-6)[Gal(b1-3)GlcNAc(b1-3)Gal(b1-4)GlcNAc(b1-2)Man(a1-3)]Man(b1-4)GlcNAc(b1-4)[Fuc(a1-6)]GlcNAc
How it was run: as §1

[18] = molecular target: Gal(b1-3)GlcNAc(b1-3)Gal(b1-4)GlcNAc(b1-3)Gal(b1-4)GlcNAc(b1-2)[Gal(b1-3)GlcNAc(b1-3)Gal(b1-4)GlcNAc(b1-3)Gal(b1-4)GlcNAc(b1-6)]Man(a1-6)[Gal(b1-3)GlcNAc(b1-3)Gal(b1-4)GlcNAc(b1-3)Gal(b1-4)GlcNAc(b1-2)Man(a1-3)]Man(b1-4)GlcNAc(b1-4)[Fuc(a1-6)]GlcNAc
How it was run: as §1

Gal(b1-4)Gal = molecular target: Gal(b1-4)Gal
How it was run: as §1

Gal(b1-4)GlcNAc(b1-2)Man = molecular target: Gal(b1-4)GlcNAc(b1-2)Man
How it was run: as §1

[19] = molecular target: Gal(b1-4)GlcNAc(b1-2)Man(a1-3)[Man(a1-6)]Man(b1-4)GlcNAc(b1-4)GlcNAc
How it was run: as §1

[20] = molecular target: Gal(b1-4)GlcNAc(b1-2)[Gal(b1-4)GlcNAc(b1-4)]Man(a1-3)[GlcNAc(b1-4)][Gal(b1-4)GlcNAc(b1-2)[Gal(b1-4)GlcNAc(b1-6)]Man(a1-6)]Man(b1-4)GlcNAc(b1-4)GlcNAc
How it was run: as §1

[21] = molecular target: Gal(b1-4)GlcNAc(b1-2)[Gal(b1-4)GlcNAc(b1-6)]Man(a1-6)[GlcNAc(b1-4)][Gal(b1-4)GlcNAc(b1-2)Man(a1-3)]Man(b1-4)GlcNAc(b1-4)GlcNAc
How it was run: as §1

[22] = molecular target: Gal(b1-4)GlcNAc(b1-3)Gal(b1-3)GlcNAc
How it was run: as §1

[23] = molecular target: Gal(b1-4)GlcNAc(b1-3)Gal(b1-4)Glc
How it was run: as §1

[24] = molecular target: Gal(b1-4)GlcNAc(b1-3)Gal(b1-4)GlcNAc
How it was run: as §1

[25] = molecular target: Gal(b1-4)GlcNAc(b1-3)Gal(b1-4)GlcNAc(b1-2)[Gal(b1-4)GlcNAc(b1-3)Gal(b1-4)GlcNAc(b1-6)]Man(a1-6)[Gal(b1-4)GlcNAc(b1-3)Gal(b1-4)GlcNAc(b1-2)Man(a1-3)]Man(b1-4)GlcNAc(b1-4)[Fuc(a1-6)]GlcNAc
How it was run: as §1

B1: EUL D1A second (Oryza sativa) (protein)
chain: GAATACTIGGVPVHTVRVFSAAGEDYCLTVRNGTACLAPKNPRDDYQHWIKDMRHSNKIRDEEGYPAFALVNKVTGEAIKHSTGQGHPVKLVPYNPEYQDESVLWTESKDVGKGFRCIRMVNNIYLNFDAFHGDKDHGGIHDGTEIVLWKWCEGDNQRWKILPWILEQKLISEEDLNSAVDHHHHHH
With B1 the “glycan array binding signal (z-score)” value [1] was -1.01, the “glycan array binding signal (z-score)” value [2] was -0.565 and the “glycan array binding signal (z-score)” value [3] was 0.045. For the same binder, the “glycan array binding signal (z-score)” value [4] was 1.09, the “glycan array binding signal (z-score)” value [5] was 0.228 and the “glycan array binding signal (z-score)” value [6] was 1.43. For the same binder, the “glycan array binding signal (z-score)” value [7] was -0.789, the “glycan array binding signal (z-score)” value [8] was -1.07 and the “glycan array binding signal (z-score)” value [9] was -0.086. For the same binder, the “glycan array binding signal (z-score)” value [10] was 0.772, the “glycan array binding signal (z-score)” value [11] was -0.072 and the “glycan array binding signal (z-score)” value [12] was 0.112. For the same binder, the “glycan array binding signal (z-score)” value [13] was -0.106, the “glycan array binding signal (z-score)” value [14] was 0.566 and the “glycan array binding signal (z-score)” value [15] was -0.105. The “glycan array binding signal (z-score)” value (Gal(a1-3)GalNAc) was -1.42, the “glycan array binding signal (z-score)” value (Gal(a1-4)GlcNAc) was -1.01 and the “glycan array binding signal (z-score)” value (Gal(b1-3)Gal) was -0.342. For the same binder, the “glycan array binding signal (z-score)” value [16] was 2.08, the “glycan array binding signal (z-score)” value [17] was 4.86 and the “glycan array binding signal (z-score)” value [18] was 4.47. The “glycan array binding signal (z-score)” value (Gal(b1-4)Gal) was 3.37, the “glycan array binding signal (z-score)” value (Gal(b1-4)GlcNAc(b1-2)Man) was 1.59 and the “glycan array binding signal (z-score)” value [19] was -0.232. For the same binder, the “glycan array binding signal (z-score)” value [20] was -0.986, the “glycan array binding signal (z-score)” value [21] was -0.799 and the “glycan array binding signal (z-score)” value [22] was -0.245. For the same binder, the “glycan array binding signal (z-score)” value [23] was -0.283, the “glycan array binding signal (z-score)” value [24] was -0.532 and the “glycan array binding signal (z-score)” value [25] was 3.31.
